Screens from PubChem BioAssay.
SKKanGAS inh: SKKanGAS growth inhibition; AID 1662; 300,000 compounds, 1.3% hits; inhibition, % at 7.5 µM; S. pyogenes SKKanGAS, kanamycin growth, BacTiter-Glo, 6 h;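 active means mean replicate score, as percent of positive control median, at least 50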;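 further: strain carries kanamycin resistance gene driven by streptokinase promoter and grows in 40 µg/ml kanamycin; loss of luminescence reflects streptokinase promoter inhibition or plain growth inhibition; 0% = median of DMSO wells and 100% = positive control at its reference dose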
tim23-1 inh: inhibits growth of tim23-1 mutant yeast. S. cerevisiae tim23-1 growth, BacTiter-Glo luminescence, 24 h. 330,000 compounds, 1.3% hits. inhibition, % at 20 µM. AID 463212;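 active means growth inhibition of the mutant yeast at or above 50%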;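 further: temperature-sensitive mutant grown at 25 °C; plate controls were DMSO-treated mutant yeast for no effect and medium wells lacking yeast for full effect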
TIM10 inh: inhibits growth of TIM10 yeast strain; S. cerevisiae TIM10 strain growth, BacTiter-Glo luminescence, 24 h; inhibition, % at 10 µM; 330,000 compounds, 1.4% hits; AID 463195;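 active means inhibition of 40% or more at the single tested concentration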;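 further: wild-type TIM10 isogenic control strain grown at permissive 25 °C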
tim10-1 inh: inhibits growth of tim10-1 mutant yeast. S. cerevisiae tim10-1 ts strain growth, BacTiter-Glo, 24 h. inhibition, % at 20 µM. 330,000 compounds, 2.2% hits. AID 463190;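 active means inhibition of at least 40%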;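 further: mutant grown at 25 °C; 0% = DMSO wells with yeast and 100% = wells holding no yeast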
PfHsp90 set2: growth inhibition of yeast expressing Plasmodium Hsp90 | S. cerevisiae expressing PfHsp90, BacTiter-Glo ATP, 48 h; yeast lacking PDR1 and PDR3 efflux regulators | inhibition, % at 9.4 µM | 310,000 compounds, 0.32% hits | AID 504621;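 active means every replicate shows inhibition above about 80%, whatever the replicate mean, limit read from the data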;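 further: 0% = DMSO neutral controls and 100% = 20 µM radicicol positive controls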
ATG4B inh: inhibitors of human ATG4B cysteine protease; inhibition, % at 8.33 µM; ATG4B cleavage of LC3-PLA2, NBD-HPC fluorescence, 1 h; 340,000 compounds, 0.51% hits; in the data active means inhibition above about 40%
Target sequence (Q9Y4P1 whole entry, looked up): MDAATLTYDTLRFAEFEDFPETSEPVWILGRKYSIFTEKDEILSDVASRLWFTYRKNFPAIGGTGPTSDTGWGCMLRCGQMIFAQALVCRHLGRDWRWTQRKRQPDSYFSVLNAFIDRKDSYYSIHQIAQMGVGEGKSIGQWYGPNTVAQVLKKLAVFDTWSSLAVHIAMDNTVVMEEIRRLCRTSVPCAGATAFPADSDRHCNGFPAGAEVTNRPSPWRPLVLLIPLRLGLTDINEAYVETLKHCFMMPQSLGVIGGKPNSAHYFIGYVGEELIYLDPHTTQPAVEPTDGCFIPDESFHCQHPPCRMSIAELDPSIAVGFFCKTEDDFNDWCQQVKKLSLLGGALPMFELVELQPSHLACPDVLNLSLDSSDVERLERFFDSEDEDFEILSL
tim10-1 confirm: confirmation of tim10-1 mutant yeast growth inhibitors | shares compounds with tim10-1 inh | S. cerevisiae tim10-1 ts strain growth, BacTiter-Glo, 24 h | inhibition, % at 20 µM | 7,400 compounds, 56% hits | AID 463213;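 active means inhibition of yeast growth at or above a set limit in either of two repeat tests at 20 µM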;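 further: tim10-1 mutant grown at permissive 25 °C to find synthetic lethal compounds; 0% = DMSO yeast wells and 100% = medium wells without yeast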
TIM10 conf: TIM10 yeast growth inhibition, confirmed; shares compounds with TIM10 inh; S. cerevisiae tim10 strain growth, BacTiter-Glo luminescence, 24 h; inhibition, % at 10 µM; 4,600 compounds, 63% hits; AID 463215;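 active means inhibition of yeast growth at or above a set limit in either of two replicates at 10 µM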;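 further: this counterscreen used the strain with wild-type TIM10; 0% = yeast with DMSO and 100% = medium wells lacking yeast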
tim23-1 confirm: confirmation of tim23-1 mutant yeast growth inhibitors | shares compounds with tim23-1 inh | 4,400 compounds, 83% hits | inhibition, % at 20 µM | S. cerevisiae tim23-1 growth, BacTiter-Glo luminescence, 24 h;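 active means inhibition above about 39% in either of two replicate wells at 20 µM, limit read from the data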;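 further: temperature-sensitive tim23-1 mutant grown at 25 °C; 0% = DMSO wells with yeast and 100% = medium wells without yeast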
Numbers without * were called inactive; ? = inconclusive; . = no result given. An excerpt weighted towards active compounds, which were near 4.7% of everything screened.

SMILES | SKKanGAS inh | tim23-1 inh | TIM10 inh | tim10-1 inh | PfHsp90 set2 | ATG4B inh | tim10-1 confirm | tim23-1 confirm | others
COc1cc(/C=C2/C(=N)N3C(SC)=NSC3=NC2=O)ccc1OC(=O)c1ccco1 | 21 | 17 | 24 | 9 | -6 | 5 | . | .
CCN1/C(=C/c2ccc3ccccc3[n+]2CC)C=Cc2ccccc21 | 52* | 85* | 52* | 74* | 26 | 15 | 75* | 67* | TIM10 conf=20
COC(=O)CSc1nnc(-c2cccnc2)n1-c1cccc(OC)c1 | 5 | 14 | 5 | 5 | -26 | -17 | . | .
C=CCn1c(=O)/c(=C/c2ccc(Cl)cc2)s/c1=C(/C#N)c1nnc2n1CCCCC2 | 0 | 63* | 49* | 57* | -12 | 24 | 33* | 58* | TIM10 conf=44*
CCCn1c(NC(=O)c2ccc(C)cc2)nc2ccccc21 | 44 | -2 | -14 | -25 | 2 | 15 | . | .
CC(C)n1nc(C(=O)Nc2nc3ccc(S(C)(=O)=O)cc3s2)c2ccccc2c1=O | -2 | -13 | -12 | -13 | 11 | -9 | . | .
Cc1ccc(-c2csc(NC(=S)NC(=O)/C=C/c3ccco3)n2)cc1 | -1 | -5 | 13 | 28 | -12 | 18 | . | .
COc1ccc(OCC(=O)NNC(=O)c2c(-c3ccccc3Cl)noc2C)cc1 | 0 | -3 | -11 | -7 | 2 | 4 | . | .
COc1ccc(/C=C/C=C2\N=C(SC)SC2=O)cc1 | 4 | 72* | 57* | 51* | 14 | 10 | 38* | 22 | TIM10 conf=-2
Cn1cnc(Sc2ncnc3nc[nH]c23)c1[N+](=O)[O-] | -1 | 14 | -3 | -17 | 3 | -9 | . | .
CC(=O)c1ccc(S(=O)(=O)N2CCN(CC(=O)Nc3ccc(Cl)c([N+](=O)[O-])c3)CC2)cc1 | . | 17 | 11 | 7 | 14 | -6 | . | .
COc1ccc(-c2cc3nc(C)cc(N)n3n2)cc1 | 41 | 54* | 47* | 62* | 63 | 11 | 44* | 64* | TIM10 conf=14
CC(C)OCCCNc1nc(-c2ccccc2)nc2ccccc12 | 2 | 32 | 7 | 6 | -7 | 2 | . | .
Cc1ccc(NC(=O)CC2SC(=O)NC2=O)cc1 (stereo not given) | 0 | 32 | 30 | 35 | . | -6 | . | .
CC1CCN(c2nnc(-c3ccccc3)c3ccccc23)CC1 | -2 | 69* | 12 | 41* | -20 | 28 | 0 | 34
O=C(N/N=C/C(Br)=C/c1ccccc1)c1ccncc1 | -7 | 28 | 13 | 25 | 9 | -6 | . | .
CCOC(=O)/C(C#N)=C/c1cccc(C)c1 | -6 | . | . | . | -5 | -5 | . | .
CCCc1nnc(NC(=O)c2oc3ccccc3c2COCC)s1 | . | 24 | 11 | 18 | -10 | 0 | . | .
O=C(NNS(=O)(=O)c1ccccc1[N+](=O)[O-])c1ccc(O)cc1 | -2 | 1 | 0 | 10 | -8 | -5 | . | .
COc1ccc(C(C)(C)C)cc1NC(=O)c1ccccc1-n1cnnn1 | . | 10 | -1 | 2 | . | 2 | . | .
COC(=O)C1=C(C(=O)OC)[C@@H]2N(C)c3ccc(OC)cc3[C@@]23C[C@@H](C(=O)OC)N(C(=O)c2ccco2)C3=N1 | -5 | -3 | -3 | 3 | . | -8 | . | .
CCOC(=O)N1CCc2c(sc(NC(=O)c3ccc(Cl)s3)c2C(N)=O)C1 | . | 66* | 35 | 43* | . | . | 46* | 68*
O=C(CS(=O)c1ccc(C(F)(F)F)cc1[N+](=O)[O-])Oc1ccccc1 (stereo not given) | 16 | 72* | 70* | 50* | -9 | -11 | 57* | 75* | TIM10 conf=46*
CCOC(=O)c1cnc(-n2nc(C)cc2C)nc1NC(C)c1ccccc1 (stereo not given) | 107* | 54* | 53* | 44* | . | -5 | 30 | 45* | TIM10 conf=57*
Clc1ccc(CNc2cnccn2)cc1 | -3 | 10 | 6 | 8 | . | 6 | . | .
SMILES | SKKanGAS inh | tim23-1 inh | TIM10 inh | tim10-1 inh | PfHsp90 set2 | ATG4B inh | tim10-1 confirm | tim23-1 confirm | others
N/C(Cc1ccc(Cl)cc1Cl)=N\OC(=O)c1ccccc1F | 20 | 65* | 81* | 63* | 4 | 10 | 14 | 53* | TIM10 conf=88*
C=C(C)CSc1nnc2n(C)c(=O)c3c4c(sc3n12)CCC4 | 11 | 53* | 26 | 46* | . | -3 | 28 | 54*
Cc1cccc(C2C3=C(Nc4[nH]n(-c5ccccc5)c(=O)c42)c2ccccc2C3=O)c1 (stereo not given) | 18 | . | . | . | -2 | -3 | . | .
CC1CN(C(=O)CCC(=O)N2CCN(c3ccccn3)CC2)c2ccccc2O1 (stereo not given) | -8 | 10 | 1 | 14 | 4 | -9 | . | .
CCCC(=O)Nc1ccc(Sc2ccc([N+](=O)[O-])cc2)cc1 | -7 | 51* | 55* | 42* | 4 | 8 | 25 | 43* | TIM10 conf=41*
CCC(C(=O)O/N=C(\N)c1ccc(C)cc1)c1ccccc1 (stereo not given) | -2 | 54* | 64* | 69* | 13 | 7 | 61* | 68* | TIM10 conf=-15
Cc1ccc(/C(N)=N/OC(=O)N2c3ccccc3Sc3ccccc32)cc1 | 7 | 68* | 86* | 63* | 4 | 24 | 50* | 46* | TIM10 conf=80*
COC(=O)c1ccc(Nc2nnc(-c3ccc(C)c(S(=O)(=O)NCC4CCCO4)c3)c3ccccc23)cc1 (stereo not given) | 40 | 10 | 16 | 23 | 10 | 10 | . | .
CCC(C)(C)c1ccc(OCCCC[n+]2ccc(C)cc2)c(C(C)(C)CC)c1 | 18 | 60* | -38 | 42* | . | 11 | 17 | 39*
C=CCOc1cccc(C2/C(=C(\O)c3ccc(F)cc3)C(=O)C(=O)N2CCN(C)C)c1 (stereo not given) | -3 | 14 | 7 | 8 | -4 | -6 | . | .
CCn1c(CNc2ccc(Cl)cc2)nnc1SCCN1CCCCC1 | 10 | 9 | -15 | -5 | -1 | -10 | . | .
CCOC(=O)C1=C(N)OC2=C(C(=O)CC(C)(C)C2)C1C1CCCCC1 (stereo not given) | 4 | 56* | 28 | 45* | 37 | -2 | 34* | 46*
CCN(CC)c1ccc(C(=O)OCC(=O)Nc2cc3oc4ccccc4c3cc2OC)cc1 | -7 | 0 | 3 | 5 | -3 | 8 | . | .
COc1ccccc1C(=O)Nc1nc2ccccc2[nH]1 | 90* | 85* | 68* | 67* | 99* | 9 | 66* | 83* | TIM10 conf=55*
Cc1ccccc1CC1(CO)CCCN(C(=O)Cc2c(F)ccc(F)c2F)C1 (stereo not given) | 1 | 35 | 7 | 31 | 10 | 4 | . | .
COc1ccccc1/C=N/NC(=O)c1cccc(OC(F)(F)C(F)F)c1 | -5 | 32 | 0 | 27 | -89 | -7 | . | .
O=C(N/N=C/c1cc(Cl)cc([N+](=O)[O-])c1O)c1cc(-c2ccccn2)nc2ccccc12 | ? | 51* | 19 | 45* | -13 | 11 | 9 | 23
COC(=O)c1ccccc1N=Nc1c(C)noc1C | 6 | 12 | -3 | 25 | 21 | 8 | . | .
COc1ccc(CN(C)C(=O)c2cccc(NS(=O)(=O)c3ccccc3)c2)c(OC)c1 | 4 | 6 | 9 | 12 | 0 | -4 | . | .
Cc1ccc2c(c1)/C(=C/c1ccc(F)cc1)C(=O)N2 | -15 | 62* | 66* | 59* | -4 | -11 | 71* | 50* | TIM10 conf=77*
